# Assay results from PubChem BioAssay.
# Calls of active or inactive are those of the source.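 Rule for the calls, unless noted: active = inhibition at or above 50% at 10 µM; inactive = inhibition below 50%.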
# Key:
# [1] = inhibitors of TNFa-induced NFkB p65 translocation, primary screen, imaging, HUVEC, MLSMR starter and 10KST1 sets (AID 438;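 active = inhibition above 20% together with a positive visual image hit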;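 note: compound added about 3h40 before a 20 min TNFalpha stimulation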;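 for inhibition: signal is the nuclear over cytoplasmic p65 intensity ratio per well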); conditions: HUVEC TNFa-induced p65 nuclear translocation; cell count: measured here: nuclei count (cytotoxicity indicator), at 2.08 µM; inhibition: at 2 µM, stronger effect = higher value, 0% TNFa-plus-vehicle, 100% no-TNFa wells
# [2] = inhibitors of mutant huntingtin aggregation, primary screen, imaging, exon1htt(103Q)mCFP cells, high-content imaging (AID 483;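 active = visual image review flags a hit and inhibition of aggregation exceeds 20%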;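 note: compound exposure lasted 3 days before fixation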;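 for nuclei count: percent of the per-plate median nuclei count of sample wells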); conditions: exon1htt(103Q)mCFP cell line, aggregate imaging, at 2 µM; inhibition of aggregation: stronger effect = higher value; nuclei count: measured here: cell count, toxicity
# [3] = inhibitors of E-selectin induction by TNFa, primary screen, imaging, HUVEC, immunofluorescence, MLSMR starter and 10KST1 sets (AID 487;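 active = visually confirmed hit in the image check and inhibition above 20%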;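 for inhibition: signal is fraction of cell area covered by stained E-selectin grains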;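 for nuclei count: 100% = median nuclei count of all wells on the same plate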); conditions: HUVEC TNFalpha-induced E-selectin immunofluorescence imaging, at 2 µM; inhibition: stronger effect = higher value; nuclei count: measured here: cell number, toxicity
# [4] = molecular target: Voltage-gated potassium channel subunit beta-2 (Rattus norvegicus) (UniProt P62483); assay: KvBeta enzyme negative modulators, primary screen, biochemical, NADPH fluorescence (AID 622;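 active = fluorescence slope higher than the sample average by over 3 SD, cut at about -0.22 in these data, passing the limit was not always enough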;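 note: slope of raw intensity against log time taken from 70 to 1610 s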); conditions: recombinant KvBeta, 4-cyanobenzaldehyde reduction, at 10 µM, stronger effect = higher value
# Voltage-gated potassium channel subunit beta-2 (Rattus norvegicus), sequence (P62483 whole entry, looked up): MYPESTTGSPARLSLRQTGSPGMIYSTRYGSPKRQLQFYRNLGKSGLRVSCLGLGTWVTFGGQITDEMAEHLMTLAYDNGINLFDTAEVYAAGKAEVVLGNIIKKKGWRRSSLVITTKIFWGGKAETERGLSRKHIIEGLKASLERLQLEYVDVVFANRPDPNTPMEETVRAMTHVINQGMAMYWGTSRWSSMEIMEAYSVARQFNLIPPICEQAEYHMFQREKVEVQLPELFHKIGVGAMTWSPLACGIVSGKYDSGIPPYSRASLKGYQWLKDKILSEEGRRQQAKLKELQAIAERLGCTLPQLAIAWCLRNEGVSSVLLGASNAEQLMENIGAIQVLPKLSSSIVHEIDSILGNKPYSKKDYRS
# [5] = molecular target: Voltage-gated potassium channel subunit beta-2 (Rattus norvegicus) (UniProt P62483); assay: KvBeta positive modulators, primary screen, biochemical, NADPH fluorescence (AID 623;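 active = NADPH fluorescence slope more negative than the mean of all samples by about 3 SD, 99.7% confidence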;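 note: fluorescence intensity change per second fitted from 20 to 320 s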); conditions: Recombinant KvBeta, NADPH fluorescence decrease slope, 10 min; at 10 µM; stronger effect = lower value
# [6] = molecular target: Alpha-2C adrenergic receptor (Homo sapiens) (UniProt P18825); assay: modulators of alpha2C/GIRK thallium flux, primary screen, cell-based, HEK293 alpha2C/GIRK1/2 (AID 624;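 active = fluorescence slope after compound addition differing from the mean of all screened samples at 99.7% confidence, in either direction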;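 note: slope of fluorescence ratio to pre-addition baseline per second over 15 to 24 s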); conditions: thallium flux BTC fluorescence, at 10 µM, actives lie on both sides
# Alpha-2C adrenergic receptor (Homo sapiens), sequence (P18825 whole entry, looked up): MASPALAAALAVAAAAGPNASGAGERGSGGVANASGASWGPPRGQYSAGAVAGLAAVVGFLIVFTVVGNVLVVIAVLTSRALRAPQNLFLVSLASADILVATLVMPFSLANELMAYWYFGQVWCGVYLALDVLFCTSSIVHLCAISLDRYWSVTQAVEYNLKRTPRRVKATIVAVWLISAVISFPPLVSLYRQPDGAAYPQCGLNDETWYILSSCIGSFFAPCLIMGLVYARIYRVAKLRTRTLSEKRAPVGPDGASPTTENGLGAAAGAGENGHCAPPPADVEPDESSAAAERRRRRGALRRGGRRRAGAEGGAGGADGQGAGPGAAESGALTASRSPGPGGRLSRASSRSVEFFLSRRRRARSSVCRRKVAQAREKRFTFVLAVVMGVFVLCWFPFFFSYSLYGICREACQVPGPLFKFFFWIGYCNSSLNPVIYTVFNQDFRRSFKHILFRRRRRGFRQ
# [7] = inhibitors of Sendai virus-induced IRF3 signaling, primary screen, TLR/RLR signaling modifier project, cell-based, Sendai virus stimulus, luciferase, 10K MLSCN set (AID 602276); conditions: HEK293 RL24 IRF3 luciferase reporter, at 10 µM, stronger effect = higher value;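 note: firefly luciferase from ISG56 promoter only with Renilla not read in this screen; 0% = Sendai virus plus DMSO and 100% = medium plus DMSO without virus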
# [8] = inhibitors of poly I:C-induced TLR3 signaling, primary screen, cell-based, poly I:C stimulus, luciferase, 10K MLSCN set (AID 602277;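 active = inhibition of the reporter signal at or above 50%; inactive = inhibition below 50%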); conditions: HEK293-TLR3 RL24 IRF3 luciferase reporter, at 10 µM, stronger effect = higher value
Structure (SMILES),cell count [1],inhibition [1],inhibition of aggregation [2],nuclei count [2],inhibition [3],nuclei count [3],fluorescence slope [4],NADPH fluorescence slope [5],slope [6],inhibition [7],inhibition [8]
FC(F)(F)c1cccc(N2CCN(c3nnnn3-c3ccccc3)CC2)c1,394,-3.8% (inactive),-1.6% (inactive),96.2%,-98.2% (inactive),112%,-0.647 (inactive),1.2e-05 (inactive),0.00945 (inactive),10.2% (inactive),2.35% (inactive)
O=C(COC(=O)C1CCN(S(=O)(=O)c2cccs2)CC1)c1cc2ccccc2o1,536,-8.3% (inactive),-0.1% (inactive),98.7%,-97.6% (inactive),112%,-0.501 (inactive),-1.4e-05 (inactive),0.00534 (inactive),12.4% (inactive),31.7% (inactive)
CN(C)c1nc(Oc2ccc(=O)n(C)n2)nc(N2CCOCC2)n1,306,0.5% (inactive),17.6% (inactive),93.3%,31.4% (inactive),96.5%,-0.632 (inactive),1.5e-05 (inactive),0.00286 (inactive),16.8% (inactive),10.1% (inactive)
COc1cccc(C2CC(c3ccc(C)cc3)n3nc(N)nc3N2)c1 (configuration not stated),510,-0.9% (inactive),-5.2% (inactive),106%,-34.1% (inactive),106%,-0.615 (inactive),-2.8e-06 (inactive),0.00794 (inactive),9.08% (inactive),24.7% (inactive)
Cc1ccc(C(=O)CC2(O)C(=O)N(CN3CCOCC3)c3ccccc32)cc1 (configuration not stated),396,-8.1% (inactive),-5.7% (inactive),103%,-52.9% (inactive),99.1%,-0.367 (inactive),8.1e-06 (inactive),0.00346 (inactive),-4.62% (inactive),5.37% (inactive)
CCOC(=O)Cn1nnc(-c2ccc(SC)cc2)n1,729,-6.9% (inactive),-11.1% (inactive),102%,-69.2% (inactive),116%,-0.329 (inactive),-6.5e-05 (inactive),0.00483 (inactive),11.7% (inactive),16.7% (inactive)
Fc1cccc(Cl)c1Cn1nnc2c(NCc3ccccn3)ncnc21,716,-10.5% (inactive),15.5% (inactive),120%,-26.6% (inactive),108%,-0.514 (inactive),-6.7e-05 (inactive),0.0046 (inactive),6.08% (inactive),9.56% (inactive)
COC(=O)c1cccc(NC(=O)CSc2nnc(COc3ccc(C#N)cc3)n2-c2ccccc2)c1,599,3.7% (inactive),-5.1% (inactive),91.2%,-64.7% (inactive),120%,-0.586 (inactive),4.9e-05 (inactive),0.00802 (inactive),-22% (inactive),-18.5% (inactive)
CCOC(=O)C1=C(O)C(=O)N(c2ccc(S(N)(=O)=O)cc2)C1c1ccccc1 (configuration not stated),431,-0.4% (inactive),-10.8% (inactive),108%,-31.8% (inactive),117%,-0.61 (inactive),-1.5e-05 (inactive),0.00391 (inactive),2.23% (inactive),-14.6% (inactive)
CCOC(=O)Nc1ccc(NS(=O)(=O)c2ccc(C)cc2)cc1,342,-0.8% (inactive),-13.3% (inactive),114%,-108% (inactive),134%,-0.507 (inactive),8.9e-06 (inactive),0.00595 (inactive),1.72% (inactive),9.39% (inactive)
Oc1cccc(C=NCc2ccccc2)c1O,332,-2.5% (inactive),15.5% (inactive),102%,-100% (inactive),130%,-0.46 (inactive),-4e-05 (inactive),0.00215 (inactive),10.5% (inactive),41.8% (inactive)
Cc1ccc(C)c(/C(O)=C2\C(=O)C(=O)N(CCCN3CCOCC3)C2c2cccnc2)c1 (configuration not stated),529,5.5% (inactive),-1.6% (inactive),109%,-280% (inactive),127%,-0.339 (inactive),-2.4e-06 (inactive),0.00619 (inactive),9.67% (inactive),21.1% (inactive)
COc1ccc(S(=O)(=O)N2CCN(CC(=O)Nc3ccc(C)c(F)c3)CC2)cc1,339,-8.1% (inactive),-0.4% (inactive),115%,-4.2% (inactive),80.5%,-0.518 (inactive),1.2e-05 (inactive),0.00517 (inactive),18.5% (inactive),23.8% (inactive)
Cc1nn(C(=O)c2ccc3c(c2)OCO3)c(N)c1-c1ccccc1,581,5.1% (inactive),11.7% (inactive),91.3%,-19.8% (inactive),106%,-0.451 (inactive),1.4e-05 (inactive),0.00618 (inactive),-23.3% (inactive),-108% (inactive)
COC(=O)c1cn(NC(=O)C2CCCO2)c(=O)c2ccccc12 (configuration not stated),415,-2.5% (inactive),12.6% (inactive),103%,-39.1% (inactive),89.7%,-0.462 (inactive),-3.7e-05 (inactive),0.0068 (inactive),11.6% (inactive),20.9% (inactive)
COc1ccc(-c2cc(C(F)(F)F)nc(N3CCN(c4ccc(F)cc4)CC3)n2)cc1OC,827,-10.7% (inactive),-2.4% (inactive),105%,-107% (inactive),122%,-0.52 (inactive),2.2e-05 (inactive),0.00763 (inactive),-20.5% (inactive),-7.7% (inactive)
CCCC(=O)Nc1nnc(Sc2ccc(N(C)C)cc2)s1,671,4.8% (inactive),-9.6% (inactive),96.4%,-15.5% (inactive),97.6%,-0.466 (inactive),-2.9e-05 (inactive),0.00582 (inactive),-1.24% (inactive),-10.3% (inactive)
Cc1nc2ccc(S(=O)(=O)NCC(=O)N3CCCCC3)cc2s1,277,-3% (inactive),11.4% (inactive),79.6%,27.3% (inactive),94.4%,-0.488 (inactive),-4.1e-05 (inactive),0.00708 (inactive),-10.6% (inactive),-1.82% (inactive)
COc1cc2c(c(OC)c1)C(c1ccncc1)CC(=O)N2 (configuration not stated),624,-11.6% (inactive),-25.7% (inactive),111%,-42.5% (inactive),116%,-0.565 (inactive),-2.7e-06 (inactive),0.0063 (inactive),-9.07% (inactive),3.48% (inactive)
C=CCn1c(N)c(C(=O)NCCC2=CCCCC2)sc1=S,450,6.6% (inactive),-12.8% (inactive),104%,4% (inactive),116%,-0.626 (inactive),-1.2e-05 (inactive),0.00668 (inactive),0.338% (inactive),-64.6% (inactive)
COc1ccc(C2c3c(oc4ccccc4c3=O)C(=O)N2Cc2ccncc2)cc1OC (configuration not stated),665,-2.6% (inactive),-6.6% (inactive),108%,-9.9% (inactive),115%,-0.315 (inactive),-4.9e-05 (inactive),0.00493 (inactive),14.3% (inactive),18.9% (inactive)
CN(C(=O)Cn1c(=O)n(CCCCC(=O)NC2CCCC2)c(=O)c2ccccc21)C1CCCCC1,347,-1.2% (inactive),-6.6% (inactive),107%,-15.5% (inactive),117%,-0.478 (inactive),1.3e-07 (inactive),0.00575 (inactive),16.4% (inactive),25.2% (inactive)
Cc1ccc(NC(=O)C2CC=CCC2C(=O)N2CCCCC2)cc1 (configuration not stated),636,-23.5% (inactive),-67% (inactive),66.9%,-9.5% (inactive),94.3%,-0.499 (inactive),-2.1e-05 (inactive),0.00665 (inactive),-0.377% (inactive),26.9% (inactive)
O=C(Nc1nonc1NC(=O)C1CCCCC1)C1CCCCC1,396,10.2% (inactive),-7.6% (inactive),108%,-71.5% (inactive),127%,-0.473 (inactive),3.9e-06 (inactive),0.00459 (inactive),13.6% (inactive),22.8% (inactive)
Cc1cccc(-n2nc3c(c2NC(=O)CCC2CCCCC2)CS(=O)C3)c1C (configuration not stated),637,-8.7% (inactive),-46.2% (inactive),80%,-27.4% (inactive),110%,-0.427 (inactive),-2.6e-06 (inactive),0.00515 (inactive),10.6% (inactive),37.7% (inactive)
CCCCn1c(NCCC)nc2c1c(=O)[nH]c(=O)n2C,383,-6.2% (inactive),-0.7% (inactive),114%,-38% (inactive),124%,-0.402 (inactive),-0.000106 (inactive),0.00598 (inactive),16% (inactive),29.1% (inactive)
COc1cccc(NC(=O)N2CCN(c3cccc(C)c3C)CC2)c1,647,-5.2% (inactive),-12.7% (inactive),75.8%,-139% (inactive),93.3%,-0.455 (inactive),-4.9e-05 (inactive),0.00389 (inactive),-24.5% (inactive),-55.2% (inactive)
